Test [1] relates to XIP peptide (Xip251-270) binding. Description: small-molecule binders of XIP peptide, primary screen, biochemical, small-molecule microarray, fluorescence 635/667 nm, 0.1 µg/mL protein (AID 1182). Conditions: fluorescent protein binding, 635 nm, higher = more signal, called active from +8 up or from −8 down.
For test [2], the system named is XIP peptide (Xip251-270). Description: small-molecule binders of XIP peptide, primary screen, biochemical, small-molecule microarray, fluorescence 635/667 nm, 0.5 µg/mL protein (AID 1183). As to conditions: small-molecule microarray binding, fluorescence 635 nm; higher = more signal.
Test [3] can be described thus: Plasmodium falciparum growth inhibition, primary screen, strain 3D7, DAPI fluorescence, 100 nL (AID 1184).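 Note: parasites grown inside human red blood cells in medium with human serum.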 As to conditions: P. falciparum 3D7 growth, 3 d, higher = more signal.
The target of test [4] is Homeobox protein Hox-A13 (Mus musculus) (UniProt Q62424). Description: inhibitors of HoxA13-DNA binding, primary screen, biochemical, fluorescence polarization, labeled oligonucleotide (AID 1185). Conditions: 15 min, higher = more signal, called active from +8 up or from −8 down. A general note: Polarisation of emitted light reports the rotation of a fluorescent probe.
Homeobox protein Hox-A13 (Mus musculus), sequence (Q62424 whole entry, looked up): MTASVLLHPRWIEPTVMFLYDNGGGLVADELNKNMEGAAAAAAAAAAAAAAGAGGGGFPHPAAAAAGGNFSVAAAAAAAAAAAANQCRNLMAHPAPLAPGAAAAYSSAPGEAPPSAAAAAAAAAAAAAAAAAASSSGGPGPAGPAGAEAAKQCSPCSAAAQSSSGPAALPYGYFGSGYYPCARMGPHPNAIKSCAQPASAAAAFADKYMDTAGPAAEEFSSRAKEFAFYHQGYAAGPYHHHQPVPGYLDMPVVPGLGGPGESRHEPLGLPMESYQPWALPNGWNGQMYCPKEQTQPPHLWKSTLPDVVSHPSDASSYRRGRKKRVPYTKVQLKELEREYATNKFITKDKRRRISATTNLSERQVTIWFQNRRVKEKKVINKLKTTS
Test [5] is described as follows: inhibitors of hydroxyurea-induced Chk1 phosphorylation, primary screen, imaging, HeLa, phospho-Chk1 antibody, percent positive cells (AID 1186). As to conditions: hydroxyurea-induced phospho-Chk1 immunofluorescence imaging, higher = more signal.
The nature of test [6]: inhibitors of hydroxyurea-induced Chk1 phosphorylation, primary screen, imaging, HeLa, phospho-Chk1 nuclear intensity (AID 1187). Conditions: hydroxyurea-induced phospho-Chk1 immunofluorescence imaging, higher = more signal.

Calls of active or inactive are those of the source. Unless noted, the rule behind the calls is not given here.

`O=C1NC(=O)C2C1C=CC(C(O)c1ccc3c(c1)OCO3)N2Nc1ccccn1` (stereo unspecified): the composite z-score in test [1] is 0.307 (inactive); in test [2] it was 0.247. In addition, the z-score was 0.453 in test [3], -1.69 (inactive) in test [4], 0.095 (inactive) in test [5] and 0.14 (inactive) in test [6].
`CCOC(=O)[C@H]1C/C=C/C[C@H](C(=O)OCC)C(=O)O[C@H]2[C@@H](OC)O[C@H](CO)[C@@H](OC(=O)CCc3ccccc3)[C@@H]2OC1=O`: the composite z-score in test [1] is -0.0432 (inactive); in test [2], 0.486. Moreover, the z-score in test [3] was -1.24; in test [4], -2.57 (inactive); in test [5], -0.0591 (inactive); in test [6] it was -0.23 (inactive).
For `C=CC[C@]1(C(=O)N(C)C)N=C(c2ccc(OCCCO)cc2)O[C@H]1c1ccccc1N=[N+]=[N-]`, the composite z-score was 0.845 (inactive) in test [1] and 0.382 in test [2]. The z-score in test [3] is -1.8; in test [4], -3.37 (inactive); in test [5], -0.22 (inactive); in test [6] it was -0.0961 (inactive).
For the compound `CCCC=C(CCC)[C@@H](NP(=O)(c1ccccc1)c1ccccc1)c1ccc(C(F)(F)F)cc1`, the values for the composite z-score in test [1] and in test [2] were -0.185 (inactive) and 0.258, respectively. In addition, the z-score in test [3] is -0.591; in test [4], -1.19 (inactive); in test [5] it was 0.272 (inactive); in test [6] it was -0.0984 (inactive).
In the case of `COc1cc(CO)cc(I)c1O[C@H]1C=C(C(=O)NCCO)C[C@@H](N(Cc2ccc(F)cc2)C(=O)C2CCCO2)[C@@H]1O` (stereo partly specified), the composite z-score was -0.192 (inactive) in test [1] and -0.318 in test [2]. Moreover, the z-score in test [3] was 0.463; in test [4] it was -4.27 (inactive); in test [5], 0.36 (inactive); in test [6], 0.824 (inactive).
For the compound `COCCOC(=O)N1C(=O)[C@@]2(c3cc(C#CCC(C(=O)OC)C(=O)OC)ccc31)[C@H](c1ccc(OCCO)cc1)N1[C@H](c3ccccc3)[C@H](c3ccccc3)OC(=O)[C@H]1[C@@H]2C(=O)N1CCN(c2ncccn2)CC1`, the composite z-score was 1.42 (inactive) in test [1] and 0.824 in test [2]. Moreover, the z-score was -2.25 in test [3], 2.08 (inactive) in test [4], -0.163 (inactive) in test [5] and -0.0755 (inactive) in test [6].
Regarding `CC(=O)N1Cc2ccccc2C[C@]2(N=C(c3ccc(OCCCO)cc3)O[C@@H]2c2ccccc2)C1=O`, the composite z-score in test [1] is 1.84 (inactive); in test [2], 0.836. Further, the z-score in test [3] was -1.42; in test [4] it was -4.24 (inactive); in test [5], -0.151 (inactive); in test [6], -0.0442 (inactive).
In the case of `C=C1C2CC3C(=C4C(CO[C@@H]4[C@H]4CCCN4S(=O)(=O)c4ccccc4[N+](=O)[O-])C4C(=O)N(C)C(=O)C34)CC2C(=O)N1C` (stereo partly specified), the composite z-score in test [1] is 0.253 (inactive); in test [2], 0.849. For the same compound, the z-score in test [3] was 0.769; in test [4] it was -7.2 (inactive); in test [5], -0.0718 (inactive); in test [6], 0.645 (inactive).
Take `CC(C)CCC[C@@H](C)[C@H]1CC[C@@]2(C)C3=C(CC[C@]12C)[C@@]1(C)CC[C@H](OC(=O)c2ccc(Br)cc2)C(C)(C)C1CC3` (stereo partly specified): the composite z-score is -0.349 (inactive) in test [1] and -0.198 in test [2]. The z-score in test [3] is 0.665; in test [4] it was -0.708 (inactive); in test [5], 0.0833 (inactive); in test [6], 0.377 (inactive).
As for `CN(C)CCCNC(=O)[C@@H]1c2ccccc2C(=O)N(CC23CC4CC(CC(C4)C2)C3)[C@H]1c1ccc(CO)cc1`, the composite z-score is 1.18 (inactive) in test [1] and 0.824 in test [2]. Moreover, the z-score in test [3] is -2.18; in test [4], 3.41 (inactive); in test [5] it was 0.595 (inactive); in test [6], 1.05 (inactive).
`C=C(COC)/C(=C/C[C@@H](OC(=O)c1ccncc1)c1ccc(OCCO)cc1)c1cnc2ccccc2c1`: the composite z-score in test [1] was 0.39 (inactive); in test [2], 0.595. For the same compound, the z-score in test [3] was -2.93; in test [4], -5.37 (inactive); in test [5], -0.0998 (inactive); in test [6], 0.349 (inactive).
Turning to `COc1ccccc1CN1C(=O)c2ccccc2[C@](Cc2ccccc2I)(C(=O)NC(C)C)[C@@H]1c1ccc(CO)cc1`, the composite z-score in test [1] was 0.265 (inactive); in test [2] it was 0.585. The z-score is -1.95 in test [3], -3.59 (inactive) in test [4], -0.316 (inactive) in test [5] and -0.471 (inactive) in test [6].
For the compound `CC[C@H]1C2=C3C(CC[C@H]4C(OCc5ccc(F)cc5C(F)(F)F)OC[C@](C)([C@@H]34)N(C(=O)OC(C)(C)C)C2)C2COC(=O)OCC21` (stereo partly specified), the values for the composite z-score in test [1] and in test [2] were 3.17 (inactive) and 0.393, respectively. Besides, the z-score was -0.749 in test [3], -3.54 (inactive) in test [4], 1.23 (inactive) in test [5] and 0.722 (inactive) in test [6].
With `C=CCOC(=O)[C@@H]1[C@H]2C(=O)O[C@H](c3ccccc3)[C@H](c3ccccc3)N2[C@H](c2ccc(OCCOC(=O)[C@H]3C[C@H]4C(=O)N[C@@H](CCCCNC(C)=O)C(=O)N4[C@H]3c3cccc(OCCO)c3)cc2)[C@@]12C(=O)Nc1ccc(I)cc12`, the composite z-score in test [1] is 1.09 (inactive); in test [2] it was 0.822. The z-score was -1.64 in test [3], 1 (inactive) in test [4], -0.398 (inactive) in test [5] and -0.929 (inactive) in test [6].
On to `CC(C)(C)OC(=O)CC[C@@]1(C(=O)O)N=C(c2ccc(OCCCO)cc2)O[C@@H]1c1ccccc1CN=[N+]=[N-]`, for which the composite z-score was -0.168 (inactive) in test [1] and 0.963 in test [2]. Further, the z-score in test [3] was 0.664; in test [4] it was -4.73 (inactive); in test [5], -0.0889 (inactive); in test [6] it was -0.0647 (inactive).
For the compound `O=C1NC(=O)C2C1C=CC(C(O)c1ccc(Br)cc1)N2Nc1ccccn1` (stereo unspecified), the values for the composite z-score in test [1] and in test [2] were 0.623 (inactive) and 0.883, respectively. For the same compound, the z-score in test [3] is 0.284; in test [4], -0.555 (inactive); in test [5] it was 0.48 (inactive); in test [6], 0.784 (inactive).
